{
  "source": "PubChem BioAssay (NCATS)",
  "note": "Results filed as inconclusive are left out. Active and inactive are the calls of the source. Calls follow the shape of the dose curve; as a rule, active = well fitted activation curve with a large enough effect; inconclusive = small, poorly fitted or top-dose-only effect; inactive = flat fitted curve, though single readings scatter. Potency is read from the fitted curve at half-maximal effect.",
  "data": [
    {"assay": "Cellular Toxicity (caspase-3) Jurkat (AID 655);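 also: cells exposed to compound for 16 h at 37 °C before reading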", "conditions": "Jurkat caspase-3 activation, luminescence; series mostly up to 92.2 µM; caspase-3 activation: at the top concentration", "source_text": "NIH Chemical Genomics Center [NCGC]\nNIH Molecular Libraries Screening Centers Network [MLSCN]\nNational Institutes of Environmental Health Sciences [NIEHS]\nNational Toxicology Program [NTP]\nWe have developed a 1536-well cell-based assay for quantitative high throughput screening (qHTS) against a number of cell lines to determine in vitro caspase 3/7 of small molecules. This particular assay uses the Jurkat cell line which is derived from human T cell leukemia.\nNCGC Assay Protocol Summary:\nThe Caspase-Glo 3/7 assay (Promega) is a homogeneous method to measure caspase-3 and caspase-7 activities in cultured cells. The quantitation of caspase 3/7 activity is based on the cleavage of a peptide-aminoluciferin substrate. After caspase cleaves the substrate the free aminoluciferin is liberated and serves as the substrate of luciferase, which generates the light. The luminescent signal is proportional to amount of caspase 3/7 activity present.\nUsing the Caspase-Glo 3/7 assay, the amount of caspase 3/7 activity was measured in the Jurkat cell line with complete culture medium following compound treatment for 16 hours. The assay was performed in opaque white 1536-well plates. In the screen, tamoxifen and doxorubicin were used as positive controls. Library compounds were measured for their ability to cause the activation of caspase 3/7 in the cell line, as reflected by an increase in luminescence signal, in a concentration-dependent manner. Data were normalized to the controls for basal activity (DMSO only) and 100% stimulation (100 uM tamoxifen). AC50 values were determined from concentration-response data modeled with the standard Hill equation.\nqHTS protocol for caspase 3/7 assay in Jurkat cells\n[Step] [Parameter] [Value] [Description]\n1. Reagent; 5 uL; 5000 Jurkat cells/well\n3. Controls; 23 nL; Tamoxifen 0.23 uM to 100 uM & Doxorubicin 7.0 pM to 100 uM\n4. Time; 16 hr; 37 °C incubation\n5. Reagent; 5 uL; Caspase-Glo 3/7 reagent\n6. Time; 20 min; Room Temperature\n7. Detection; Luminescence; Viewlux plate reader\nKeywords: caspase 3/7, apoptosis, Jurkat cell line, luminescence, NTPHTS, NTPHTS_NCGC, NIEHS, EPA, DSSTox, MLSMR, MLSCN, NIH Roadmap, qHTS, NCGC", "values": [
      {"smiles": "Cc1cc(CC(=O)O)n(C)c1C(=O)c1ccc(Cl)cc1", "caspase-3 activation": "-0.668% (inactive)"},
      {"smiles": "CCCCCCCCCCCCOS(=O)(=O)O", "Potency": "inactive"},
      {"smiles": "CC12CCC(CC1)C(C)(C)O2", "caspase-3 activation": "-2.05% (inactive)"},
      {"smiles": "O=C1O[C@H]([C@@H](O)CO)C(O)=C1O", "caspase-3 activation": "4.41% (inactive)"},
      {"smiles": "NC(=O)N/N=C/c1ccc([N+](=O)[O-])o1", "caspase-3 activation": "0.658% (inactive)"},
      {"smiles": "NCCNCCNCCN", "caspase-3 activation": "0.555% (inactive)"},
      {"smiles": "C[C@]12C[C@H](O)[C@H]3[C@@H](CCC4=CC(=O)CC[C@@]43C)[C@@H]1CC[C@@H]2C(=O)CO", "caspase-3 activation": "0.356% (inactive)"},
      {"smiles": "Cc1cc2nc3c(=O)[nH]c(=O)nc-3n(C[C@H](O)[C@H](O)[C@H](O)CO)c2cc1C", "caspase-3 activation": "-1.03% (inactive)"},
      {"smiles": "Cc1c(O)cccc1C(=O)N[C@@H](CSc1ccccc1)[C@H](O)CN1C[C@H]2CCCC[C@H]2C[C@H]1C(=O)NC(C)(C)C", "Potency": "31.6 µM (active)"},
      {"smiles": "O=C1c2c(O)cccc2Cc2cccc(O)c21", "caspase-3 activation": "0.357% (inactive)"},
      {"smiles": "COc1ccccc1O", "Potency": "inactive"},
      {"smiles": "CC1(C)[C@@H]2CC[C@@]1(C)C(=O)C2", "caspase-3 activation": "-1.41% (inactive)"},
      {"smiles": "Oc1cccc(O)c1", "caspase-3 activation": "12.1% (inactive)"},
      {"smiles": "Nc1ccc(S(=O)(=O)Nc2nccs2)cc1", "caspase-3 activation": "1.52% (inactive)"},
      {"smiles": "[Cl][In]([Cl])[Cl]", "caspase-3 activation": "0.297% (inactive)"},
      {"smiles": "CCCCOC(=O)c1ccc(O)cc1", "caspase-3 activation": "-0.753% (inactive)"},
      {"smiles": "COC(=O)C1=C(C)NC(C)=C(C(=O)OC)C1c1ccccc1[N+](=O)[O-]", "caspase-3 activation": "15.2% (inactive)"},
      {"smiles": "NCCNCCNCCNCCN", "caspase-3 activation": "5.78% (inactive)"},
      {"smiles": "NC(=O)c1ncn([C@@H]2O[C@H](CO)[C@@H](O)[C@H]2O)n1", "caspase-3 activation": "29% (inactive)"}
    ]}
  ]
}
